A number with no mark means an inactive call. Calls follow the shape of the dose curve; as a rule, active = well fitted curve in the direction sought with a large enough effect; inconclusive = small, poorly fitted or top-dose-only effect, or another doubt; inactive = no such curve, though single readings can be large; an effect the other way counts as inactive or inconclusive.
Experiment: Cellular Toxicity (caspase-3) HUV-EC-C (AID 656);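 also: cells exposed to compound for 16 h; 0% = DMSO basal and 100% = 100 µM tamoxifen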
Conditions: HUV-EC-C cells, caspase-3 activation (apoptosis), vehicle = 0, 100 µM tamoxifen = 100%; series mostly up to 92.2 µM; caspase-3 activation: at the top concentration
Procedure, shortened: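 Read-out: luminescence proportional to caspase 3/7 activity, measured 20 min after adding Caspase-Glo 3/7 reagent. Cells (HUV-EC-C) had received compound for 16 hr at 37°C. Increases relative to DMSO and 100 uM tamoxifen gave concentration-response AC50 values.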

SMILES	caspase-3 activation [%]
O=C(O)C(Br)Br	-5.13
Cc1ccc(OP(=O)(Oc2ccc(C)cc2)Oc2ccc(C)cc2)cc1	3.82
Oc1c(Cl)c(Cl)cc(Cl)c1Cl	1.28
Nc1ccc(Cc2ccc(N)c(Cl)c2)cc1Cl	-5.52
Brc1ccc(Oc2ccc(Br)cc2Br)c(Br)c1	1.27
O=[N+]([O-])c1c(Cl)c(Cl)c(Cl)c(Cl)c1Cl	1.41
CN1CSC(=S)N(C)C1	-0.517
ClCC(Cl)Cl	1.94
C=CC(=O)OCCO	-3.48
CC(C)Br	-3.33
O=[N+]([O-])c1ccc(O)c([N+](=O)[O-])c1	-7.37
CC(C)[N+](=O)[O-]	-0.351
Cc1cc(-c2cc(C)c(N)c(C)c2)cc(C)c1N	3.12
Nc1cc(Cl)ccc1O	2.09
CCN(N=O)C(N)=O	0.335
N#CC(Cl)(Cl)Cl	-0.295
CCCCC(CC)COC(=O)c1ccc(C(=O)OCC(CC)CCCC)c(C(=O)OCC(CC)CCCC)c1 (stereo not given)	2.3
O=C(O)C(Br)CBr (stereo not given)	-0.209
Nc1c(Br)cc([N+](=O)[O-])cc1[N+](=O)[O-]	-4.03

SMILES	caspase-3 activation [%]
O=[N+]([O-])c1ccccc1CCl	-2.22
Cc1cc(C)cc(OP(=O)(Oc2cc(C)cc(C)c2)Oc2cc(C)cc(C)c2)c1	0.748
N#CC(Br)Br	0.0632
O=C(O)C(Cl)Br (stereo not given)	-0.00764
COP(=S)(OC)SCn1nnc2ccccc2c1=O	-8.61
Nc1ccc([N+](=O)[O-])cc1N	-1.16
Cc1cc(N=Nc2ccccc2C)ccc1N	-8.63
OCCCCO	-3.56
O=[N+]([O-])c1cc(Cl)c(Cl)c(Cl)c1	-1.06
CC(C)(COCC1CO1)COCC1CO1 (stereo not given)	4.01
Cc1ccc2c(c1N)C(=O)c1ccccc1C2=O	-11.6
COc1ccccc1N	3.64
CC(C)(C)OOC(=O)c1ccccc1	2.69
c1ccc(N=NNc2ccccc2)cc1	-3.02
COC(C)(C)C	0.652
C(CCOCC1CO1)COCC1CO1 (stereo not given)	2.87
CN(C)c1ccc(N)cc1	-6.86
O=[N+]([O-])/C=C/c1ccccc1	-7.3

Experiment: Cellular Toxicity (caspase-3) SHSY5Y (AID 657);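 also: cells exposed to compound for 16 hours at 37 °C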
Conditions: SH-SY5Y caspase-3 activation, DMSO zero, 10 µM staurosporine = 100%; series mostly up to 91.7 µM; caspase-3 activation: at the top concentration
Procedure, shortened: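 Cells plated and incubated 5 h at 37 °C, dosed over a concentration range, incubated 16 h, then given Caspase-Glo 3/7 reagent for 1 h at room temperature before luminescence reading. Staurosporine (10 uM) defined full stimulation.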

SMILES	caspase-3 activation [%]
O=C(O)C(Br)Br	6.36
Cc1ccc(OP(=O)(Oc2ccc(C)cc2)Oc2ccc(C)cc2)cc1	0.286
Oc1c(Cl)c(Cl)cc(Cl)c1Cl	-1.94
Nc1ccc(Cc2ccc(N)c(Cl)c2)cc1Cl	1.45
Brc1ccc(Oc2ccc(Br)cc2Br)c(Br)c1	0.399
O=[N+]([O-])c1c(Cl)c(Cl)c(Cl)c(Cl)c1Cl	0.134
CN1CSC(=S)N(C)C1	4.78
ClCC(Cl)Cl	-2.52
C=CC(=O)OCCO	9.53
CC(C)Br	0.968
O=[N+]([O-])c1ccc(O)c([N+](=O)[O-])c1	-3.48
CC(C)[N+](=O)[O-]	-2.49
CCCC[N+](=O)[O-]	0.126
Cc1cc(-c2cc(C)c(N)c(C)c2)cc(C)c1N	0.437
Nc1cc(Cl)ccc1O	4.96
CCN(N=O)C(N)=O	-0.448
N#CC(Cl)(Cl)Cl	2.73

SMILES	caspase-3 activation [%]
O=C(O)C(Br)CBr (stereo not given)	2.98
O=[N+]([O-])c1ccccc1CCl	2.71
N#CC(Br)Br	2.29
COP(=S)(OC)SCn1nnc2ccccc2c1=O	-9.01
Nc1ccc([N+](=O)[O-])cc1N	5.75
O=C(O)c1cccc(Cl)c1	-0.614
Cc1cc(N=Nc2ccccc2C)ccc1N	-3.99
OCCCCO	-1.16
O=[N+]([O-])c1cc(Cl)c(Cl)c(Cl)c1	-0.433
CC(C)(COCC1CO1)COCC1CO1 (stereo not given)	5.2
Cc1ccc2c(c1N)C(=O)c1ccccc1C2=O	-8.99
COc1ccccc1N	-0.739
CC(C)(C)OOC(=O)c1ccccc1	7.97
c1ccc(N=NNc2ccccc2)cc1	-1.96
C(CCOCC1CO1)COCC1CO1 (stereo not given)	7.12
CN(C)c1ccc(N)cc1	13.3

Experiment: Cellular Toxicity (caspase-3) BJ (AID 658);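 also: cells exposed to compound for 16 hours; 0% = DMSO basal and 100% = 10 µM staurosporine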
Conditions: BJ fibroblasts, luminescence, normalized: DMSO 0%, staurosporine 100%; series mostly up to 91.7 µM; caspase-3 activation: at the top concentration
Procedure, shortened: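 Plated BJ cells (1000/well) rested 5 hr, received compound for 16 hr at 37 °C, then Caspase-Glo 3/7 reagent for 1 hr at room temperature before luminescence reading.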

SMILES	caspase-3 activation [%]
O=C(O)C(Br)Br	0.135
Cc1ccc(OP(=O)(Oc2ccc(C)cc2)Oc2ccc(C)cc2)cc1	-2.39
Oc1c(Cl)c(Cl)cc(Cl)c1Cl	-1.27
Nc1ccc(Cc2ccc(N)c(Cl)c2)cc1Cl	0.668
Brc1ccc(Oc2ccc(Br)cc2Br)c(Br)c1	-0.886
CN1CSC(=S)N(C)C1	-1.65
ClCC(Cl)Cl	2.11
C=CC(=O)OCCO	-3.07
CC(C)Br	-0.199
O=[N+]([O-])c1ccc(O)c([N+](=O)[O-])c1	-3.93
CC(C)[N+](=O)[O-]	-0.659
CCCC[N+](=O)[O-]	1.13
Cc1cc(-c2cc(C)c(N)c(C)c2)cc(C)c1N	0.377
Nc1cc(Cl)ccc1O	1.33
CCN(N=O)C(N)=O	1.15
N#CC(Cl)(Cl)Cl	-1.43
CCCCC(CC)COC(=O)c1ccc(C(=O)OCC(CC)CCCC)c(C(=O)OCC(CC)CCCC)c1 (stereo not given)	1.04
Nc1c(Br)cc([N+](=O)[O-])cc1[N+](=O)[O-]	-1.36

SMILES	caspase-3 activation [%]
O=[N+]([O-])c1ccccc1CCl	2.52
Cc1cc(C)cc(OP(=O)(Oc2cc(C)cc(C)c2)Oc2cc(C)cc(C)c2)c1	-1.94
N#CC(Br)Br	2.37
O=C(O)C(Cl)Br (stereo not given)	-0.099
COP(=S)(OC)SCn1nnc2ccccc2c1=O	-2.57
Nc1ccc([N+](=O)[O-])cc1N	-0.721
O=C(O)c1cccc(Cl)c1	-0.913
OCCCCO	-1.75
O=[N+]([O-])c1cc(Cl)c(Cl)c(Cl)c1	1.86
CC(C)(COCC1CO1)COCC1CO1 (stereo not given)	0.752
Cc1ccc2c(c1N)C(=O)c1ccccc1C2=O	-6.68
COc1ccccc1N	0.544
CC(C)(C)OOC(=O)c1ccccc1	-0.674
c1ccc(N=NNc2ccccc2)cc1	-0.509
COC(C)(C)C	0.682
C(CCOCC1CO1)COCC1CO1 (stereo not given)	0.517
CN(C)c1ccc(N)cc1	-6.76
